Measured values published in PubChem BioAssay AID2390 (National Center for Advancing Translational Sciences (NCATS), 2010).
Some of the results follow. Where a call stands in place of a potency, no number is given. Records with an inconclusive call do not appear. The source made the active and inactive calls. Calls come from the whole dose curve; as a rule, active = well fitted inhibition curve with a large enough effect; inconclusive = small, poorly fitted or top-dose-only effect; inactive = no such curve, though single readings can be large or run the other way.

molecular target: Regulator of G-protein signaling 12 (Homo sapiens) (UniProt O14924); assay: Confirmation qHTS Assay for Inhibitors of RGS12 GoLoco Motif Activity (Red Fluorophore); settings: Gai1/rhodamine-RGS12 GoLoco peptide fluorescence polarization; series mostly up to 57.1 µM
Sequence (O14924 whole entry, looked up): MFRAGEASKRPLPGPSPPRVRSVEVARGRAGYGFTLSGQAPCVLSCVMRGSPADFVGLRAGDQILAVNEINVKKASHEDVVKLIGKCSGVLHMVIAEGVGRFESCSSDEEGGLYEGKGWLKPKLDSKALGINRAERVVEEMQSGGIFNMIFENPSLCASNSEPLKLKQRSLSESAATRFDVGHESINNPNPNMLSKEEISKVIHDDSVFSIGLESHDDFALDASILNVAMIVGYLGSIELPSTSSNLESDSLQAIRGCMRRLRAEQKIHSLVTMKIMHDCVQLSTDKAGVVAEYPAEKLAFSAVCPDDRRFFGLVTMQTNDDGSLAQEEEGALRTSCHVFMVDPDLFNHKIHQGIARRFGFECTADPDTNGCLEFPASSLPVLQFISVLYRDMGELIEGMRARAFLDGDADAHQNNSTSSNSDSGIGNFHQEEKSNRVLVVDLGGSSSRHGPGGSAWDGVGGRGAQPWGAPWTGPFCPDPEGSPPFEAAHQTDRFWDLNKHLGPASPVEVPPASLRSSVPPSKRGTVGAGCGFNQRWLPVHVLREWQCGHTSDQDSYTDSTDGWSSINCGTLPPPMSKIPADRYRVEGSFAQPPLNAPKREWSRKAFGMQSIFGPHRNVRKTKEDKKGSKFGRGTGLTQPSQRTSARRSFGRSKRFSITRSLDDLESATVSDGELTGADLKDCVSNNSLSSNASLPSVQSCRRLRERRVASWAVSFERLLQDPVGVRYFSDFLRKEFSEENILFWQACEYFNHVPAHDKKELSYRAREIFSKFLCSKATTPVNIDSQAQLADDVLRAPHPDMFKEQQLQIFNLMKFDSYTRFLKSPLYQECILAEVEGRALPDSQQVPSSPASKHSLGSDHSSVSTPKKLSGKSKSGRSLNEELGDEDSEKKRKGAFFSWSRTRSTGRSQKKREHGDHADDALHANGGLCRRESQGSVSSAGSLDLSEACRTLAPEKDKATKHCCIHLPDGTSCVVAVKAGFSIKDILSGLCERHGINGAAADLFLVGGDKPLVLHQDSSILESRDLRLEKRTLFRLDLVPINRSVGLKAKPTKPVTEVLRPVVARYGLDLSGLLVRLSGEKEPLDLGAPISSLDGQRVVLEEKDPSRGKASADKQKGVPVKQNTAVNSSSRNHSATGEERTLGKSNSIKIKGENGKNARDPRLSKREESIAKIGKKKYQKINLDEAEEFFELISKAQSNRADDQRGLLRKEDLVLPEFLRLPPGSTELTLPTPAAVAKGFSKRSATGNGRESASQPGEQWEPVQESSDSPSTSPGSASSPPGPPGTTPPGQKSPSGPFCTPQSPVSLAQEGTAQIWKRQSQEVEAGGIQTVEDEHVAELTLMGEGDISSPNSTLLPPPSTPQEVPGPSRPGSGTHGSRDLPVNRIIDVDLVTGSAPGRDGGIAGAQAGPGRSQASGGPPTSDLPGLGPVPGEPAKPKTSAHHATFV
Source text: G-protein-coupled receptors (GPCRs) are major targets for drug discovery. The regulator of G-protein signaling (RGS)-protein family has important roles in GPCR signal transduction. RGS proteins contain a conserved RGS-box, which is often accompanied by other signaling regulatory elements. RGS proteins accelerate the deactivation of G proteins to reduce GPCR signaling; however, some also have an effector function and transmit signals. Combining GPCR agonists with RGS inhibitors should potentiate responses, and could markedly increase the agonist's regional specificity. The diversity of RGS proteins with highly localized and dynamically regulated distributions in brain makes them attractive targets for pharmacotherapy of central nervous system disorders. […] A complex of Gai1 and fluorescently labeled G-alpha-binding peptide (the "GoLoco motif") derived from RGS12 is incubated with library members. Inhibitors of the binding are detected by a decrease in the fluorescence polarization (FP) of the fluorophore. Protein was supplied by Prof. David Siderovski, University of North Carolina at Chapel Hill. This BioAssay is a confirmatory run of primary qHTS protocol (AID: 880). See following reference for more details: Kimple AJ, et al. Comb Chem High Throughput Screen. 2008 Jun;11(5):396-409. Assay Submitter: Siderovski, David P, University of North Carolina at Chapel Hill Screening Center PI: Austin, C.P. Screening Center: NIH Chemical Genomics Center [NCGC] NIH Grant: NS053754-01
Reagents/Controls: Assay Buffer: 10 mM Tris-HCl, 150 mM NaCl, 0.1 mM GDP (prepared fresh), and 0.05% NP40 at pH 7.5. […] 15 nM Rhodamine labeled peptide/25 nM protein in columns 1, 2, 5 - 48. Titration of unlabeled peptide control ([H][…][NH2], custom synthesized and HPLC-purified by Tufts University Core Facility) from 20 mM, then 1:2 dilution, 16-point in duplicate, pin-transferred to column 2, rows 1 to 32. Column 1 is neutral. Rhodamine-labeled peptide (Rhodamine-[…]-NH2) was custom-synthesized and HPLC-purified by Invitrogen (Carlsbad, CA). Assay Steps. Four uL of reagents were dispensed to 1536-well Greiner black solid-bottom plates. Compounds and controls (23 nL) were transferred via Kalypsys PinTool. The plates were incubated for 10 min at room temperature, and then read on ViewLux (Perkin-Elmer) High-throughput CCD imager using BODIPY for the rhodamine-labeled decapeptide probe. During dispense, reagent bottles were kept submerged into 4 deg C water bath and all liquid lines were covered with aluminum foil to minimize probe and protein degradation. All screening operations were performed on a Kalypsys robotic system (Kalypsys, Inc., San Diego, CA) containing one RX-130 and two RX-90 anthropomorphic robotic arms.

SMILES	Potency
Cc1cc2nc3c(=O)n(Cc4ccccc4)c(=O)[nH]c3nc2cc1N	3.98 µM (active)
O=C(Nc1cccc(Nc2nccc(Nc3cccc(C(F)(F)F)c3)n2)c1)C1CC1	inactive
Cc1nn(C)cc1N1C(=O)c2cccc3c(N)ccc(c23)C1=O	14.1 µM (active)
CCn1c(SCC(=O)NCc2ccco2)nnc1-c1ccc(N)cc1	inactive
